Screens as filed in PubChem.
PglD DTNB = inhibitors of Campylobacter jejuni PglD acetyltransferase; purified PglD enzyme, DTNB colorimetric CoA detection; AID 602405; inhibition, % at 12.5 µM; 360,000 tested, 0.098% active; in the data active = inhibition above about 16%, passing the limit was not always enough
dFosB act-1 = enhances mouse delta FosB homodimer DNA binding; activation, % at 25 µM; purified delta FosB, TAMRA-CDK5 oligo fluorescence polarization; percent of positive-control signal above neutral wells; P13346; 340,000 tested, 0.99% active; AID 493131;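 active = mean activation above about 17%, with every replicate also reaching it, limit read from the data, passing the limit was not always enough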
Target sequence (P13346 whole entry, looked up): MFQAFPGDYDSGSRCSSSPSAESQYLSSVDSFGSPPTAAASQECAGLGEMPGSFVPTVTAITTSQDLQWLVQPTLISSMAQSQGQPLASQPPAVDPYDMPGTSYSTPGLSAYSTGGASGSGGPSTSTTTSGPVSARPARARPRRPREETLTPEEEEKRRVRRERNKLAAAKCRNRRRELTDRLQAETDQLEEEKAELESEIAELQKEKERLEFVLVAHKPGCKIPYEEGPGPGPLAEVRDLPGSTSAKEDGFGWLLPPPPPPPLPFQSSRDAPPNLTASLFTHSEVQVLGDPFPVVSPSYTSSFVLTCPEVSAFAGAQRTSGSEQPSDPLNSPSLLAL
PvdQ inh = P. aeruginosa PvdQ acylase inhibition; purified PvdQ acylase, fluorescence plate reader; AID 488965; 340,000 tested, 0.063% active; inhibition, % at 10 µM; in the data active = inhibition above about 30%, passing the limit was not always enough;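 note: 0% = vehicle neutral wells and 100% = reference inhibitor wells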
FGF22 binding = shifts melting point of recombinant human FGF22; recombinant FGF22 thermal shift, SYPRO orange fluorescence; percent of sucrose octasulfate shift, DMSO zero; activity (Tm shift, normalised), % at 9.99 µM; 340,000 tested, 1.5% active;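 active = mean Tm shift, scaled 0 neutral to 100 positive control, at about 1.3% or above, every replicate too, limit read from the data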
Target sequence (Q9HCT0 whole entry, looked up): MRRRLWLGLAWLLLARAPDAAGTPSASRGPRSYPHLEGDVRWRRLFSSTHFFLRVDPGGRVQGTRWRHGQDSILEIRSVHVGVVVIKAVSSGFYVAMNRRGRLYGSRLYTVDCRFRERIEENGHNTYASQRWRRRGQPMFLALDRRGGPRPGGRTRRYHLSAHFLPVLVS
CDK5 p35 inh = CDK5/p35 (human) kinase inhibition | 330,000 tested, 0.01% active | inhibition, % at 10 µM | Recombinant CDK5/p35, ADP-Glo luminescence, 60 min;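 active = highest replicate inhibition of at least 50% and at least 75% of replicates reaching 50%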;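 note: plate controls were DMSO neutral control for no effect and GW8510 at 10 µM for full effect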
SIRT5 block = sirtuin-5 (human) deacylase inhibition; Q9NXA8; AID 652115; Purified SirT5, succinyl-peptide AMC, trypsin-coupled fluorescence; inhibition, % at 15 µM; 330,000 tested, 1.1% active; in the data active = inhibition above about 15%
dFosB act-2 = activators of mouse delta FosB homodimer DNA binding. shares compounds with dFosB act-1. purified delta FosB, TAMRA-CDK5 oligo fluorescence polarization; normalised: neutral wells 0, positive control 100. activation, % at 24.9 µM. 2,400 tested, under 10 active. AID 588690;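 active = highest replicate activation at or above 34% and every replicate reaching that threshold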;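 note: higher polarization means more probe DNA bound by delta FosB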
Starred values were filed as active, the others as inactive; / = no result given. Compounds with a hit are over-represented: about 2.8% of the library has one in this group of screens.

SMILES	PglD DTNB	dFosB act-1	PvdQ inh	FGF22 binding	CDK5 p35 inh	SIRT5 block	dFosB act-2
CC(C)CN(C(=O)CSc1nnnn1-c1ccccc1)c1c(N)n(CC(C)C)c(=O)[nH]c1=O	/	38*	-9	0	0	-5	3
C=CCn1c(=S)[nH]c2cc(-c3ccccc3)sc2c1=O	4	40*	-7	0	0	4	2
Cc1c(Cl)cccc1NC(=O)CC1Oc2ccccc2NC1=O (configuration not stated)	/	23*	-11	0	-2	-4	5
O=C(CCN1CCCCC1)NCC[C@H]1CC[C@@H](NC(=O)Cc2cccnc2)[C@@H](CO)O1	2	/	/	0	/	5	/
CN(C)c1nc(N/N=C\c2ccc(Cl)c([N+](=O)[O-])c2)nc(Nc2ccc(F)cc2)n1	1	118*	5	/	2	/	-17
O=C(N[C@H]1C=C[C@H](CC(=O)N2CCOCC2)O[C@H]1CO)c1ccc2c(c1)OCO2	2	/	/	0	/	-3	/
CCc1ccccc1NC(=O)c1nnn(CC(=O)Nc2cccc(C)c2C)c1N	-3	42*	-11	/	0	/	-8
Cc1ccc2c(c1)c1c3n2CCCNC3CCC1 (configuration not stated)	3	0	-28	/	1	/	/
C[C@H](CO)N1C[C@H](C)[C@@H](CN(C)C(=O)c2cccnc2)Oc2ncc(C#CCN(C)C)cc2C1=O	0	/	/	0	/	3	/
C[C@@H]1CN([C@@H](C)CO)C(=O)Cc2cc(NC(=O)CCCCCC(=O)Nc3ccccc3N)ccc2O[C@H]1CN(C)S(=O)(=O)c1cccs1	-4	/	/	0	/	/	/
Cc1ccc(CNC(=O)Cn2nnc(C(=O)Nc3cc(C)ccc3C)c2N)cc1	-1	36*	-9	0	1	-3	0
N#C/C(=C(/O)c1ccc(Cl)c([N+](=O)[O-])c1)c1nc2ccccc2[nH]1	-1	42*	-5	0	0	-2	2
CCCNC(=O)N[C@@H]1CC[C@@H](CCNS(=O)(=O)c2cccc(F)c2)O[C@@H]1CO	-1	/	/	0	/	-1	/
Cc1ccc(CSc2nnc(SCC(=O)N/N=C/c3c[nH]c4ccccc34)s2)cc1	-1	81*	3	0	-1	-1	9
Cc1cccc(NC(=O)Cn2cc(C(=O)C3CC3)c3ccccc32)c1C	3	21*	9	0	3	1	2
C[C@@H]1CN([C@H](C)CO)C(=O)c2cccc(NC(=O)Nc3ccc(F)cc3)c2O[C@H]1CN(C)Cc1ccc(Oc2ccccc2)cc1	3	/	/	0	/	4	/
COC(=O)[C@H]1[C@H](CO)[C@H]2Cn3c(ccc(C4=CCCCC4)c3=O)[C@H]2N1C(=O)C1CC1	1	/	/	0	/	-6	/
CC(C)(C)NC(=O)CN(C(=O)CNS(=O)(=O)c1ccccc1)c1ccc2c(c1)OCCO2	2	-8	-11	/	1	/	/
COc1ccc(NC(=O)Cn2cnc3ccccc3c2=O)cc1OC	/	0	-5	0	-6	-11	/
C[C@H](CO)N1C[C@H](C)[C@H](CN(C)Cc2ccccc2)OCCCC[C@H](C)Oc2ccc(NC(=O)Nc3ccc(F)cc3)cc2C1=O	-1	/	/	-1	/	2	/
O=C(CCNC(=O)Cn1ccc2ccccc2c1=O)NCCc1ccc(Cl)cc1	3	33*	-16	0	2	-3	-7
CCOc1ccccc1OCCCCCc1c(C)n[nH]c1C	-1	-9	-15	/	2	/	/
COc1ccc(S(=O)(=O)N(C)C[C@@H]2Oc3ccc(NC(=O)Nc4ccc(F)cc4)cc3C(=O)N([C@@H](C)CO)C[C@H]2C)cc1	-6	/	/	0	/	7	/
O=C(O)CCCc1ccc2ccc3cccc4ccc1c2c34	-14	-7	7	-1	-2	0	/
Cc1ccc(NC(=O)c2ccc3nc(N4CCOCC4)sc3c2)c(Cl)c1	-7	141*	-4	0	-2	-3	0
SMILES	PglD DTNB	dFosB act-1	PvdQ inh	FGF22 binding	CDK5 p35 inh	SIRT5 block	dFosB act-2
O=C(NC1CCN(Cc2ccccc2)CC1)c1cccc(S(=O)(=O)Nc2ccc(SC(F)F)cc2)c1	/	26*	-22	0	-3	3	2
O=C(COc1ccccc1Cl)Nc1cc(Cl)ccc1O	/	22*	-6	0	-3	-10	-1
COc1cc2c(cc1OC)-c1cc(Nc3cccc(C)c3)nc(=O)n1CC2	-5	30*	-24	0	0	-6	1
CCc1ccc(-c2cc3c(=O)n(CC(=O)NCCCN4CCC(Cc5ccccc5)CC4)nc(C)n3n2)cc1	-3	-5	-17	0	/	4	/
Cc1cc(C)cc(N=c2c([N+](=O)[O-])nn(-c3ccc4c(c3)OCCO4)n2O)c1	10	-7	-6	0	-4	-1	/
CCOC(=O)Nc1ccc2c(c1)N(C(=O)CN)c1ccccc1CC2	-6	30*	-20	0	-1	-3	-1
C[C@@H]1CN([C@@H](C)CO)S(=O)(=O)c2ccc(-c3ccc(F)cc3)cc2O[C@H]1CN(C)C(=O)Nc1ccccc1F	-6	/	/	0	/	-3	/
O=C(N[C@H]1C=C[C@H](CC(=O)N2CCCCC2)O[C@@H]1CO)c1ccc2c(c1)OCO2	-5	/	/	0	/	-2	/
COc1ccc(OC)c(NC(=O)C(C)OC(=O)c2cc3ccccc3[nH]2)c1 (configuration not stated)	-2	19*	-3	0	1	3	3
CC(=O)Nc1ccc(/C=N/NC(=O)CNC(=O)c2ccccc2)cc1	/	21*	-15	43*	1	-1	2
CCNC(=O)C[C@H]1CC[C@@H]2[C@H](COC[C@@H](O)CN2C(=O)CC)O1	1	/	/	0	/	-1	/
CCOc1ccc(-n2c(SCC(=O)N3CCc4ccccc43)nnc2-c2c[nH]c3ccccc23)cc1	0	27*	1	0	4	-2	4
CNC[C@@H]1Oc2c(N)cccc2C(=O)N([C@H](C)CO)C[C@H]1C	-2	/	/	0	/	2	/
Cc1cc(C)c2sc(N(CCN(C)C)C(=O)CCS(=O)(=O)c3ccccc3)nc2c1	7	21*	-6	0	-2	-5	3
COc1ccc(Br)cc1CNC(=O)CCc1nc(-c2ccc(C)cc2)no1	-2	21*	-10	/	-1	/	0
Cc1ccccc1NC(=O)CSc1nnc(NC(=O)c2ccco2)s1	2	39*	4	0	0	-3	0
O=C(COc1ccccc1Cl)Nc1ccc(NC(=O)c2ccco2)cc1	-1	21*	0	0	2	1	7
COc1ccc(C2CC(c3ccccc3)=NN2C(=O)COC(=O)c2cc(S(=O)(=O)N3CCOCC3)ccc2Cl)cc1 (configuration not stated)	/	30*	7	/	0	-1	2
